Experimental data taken from PMC8222333, “AsCas12a ultra nuclease facilitates the rapid generation of therapeutic cell medicines”.

Experiments:
Experiment in all cases: Spec-seq (native PAGE EMSA with sequencing of bound and unbound); 25 mM Tris-HCl pH 7.4, 150 mM KCl, 5 mM MgCl2, 10% glycerol, 1 mM DTT, 40 ng/uL salmon sperm DNA; 400 nM Cas12a, 480 nM crRNA, 50 nM library, 37 C 1 h; native PAGE at room temperature; high values mean tight binding
Settings in all cases: protein: recombinant
[1] = molecular target: dAsCas12a S542R (Acidaminococcus sp., UniProt U2UMQ6 1-1307, S542R;D908A;E993A;D1235A)
[2] = molecular target: d-enCas12a (Acidaminococcus sp., UniProt U2UMQ6 1-1307, E174R;S542R;K548R;D908A;E993A;D1235A)
[3] = molecular target: d-enCas12a-Ultra (Acidaminococcus sp., UniProt U2UMQ6 1-1307, E174R;S542R;K548R;M537R;F870L;D908A;E993A;D1235A)
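Further: relative affinity from the bound to unbound sequence frequency ratio in Spec-seq.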

Binder	binding signal [1]	binding signal [2]	binding signal [3]
AGCC (dsDNA) DNA 1: GCTATCTAGTGCTCAGTACGCACTGAGCCAGGAAACTTCTGGCAGGACCAGGTCATGAGATCGGAAGAGCACACGTCTGAACTCCAGTCA DNA 2: TGACTGGAGTTCAGACGTGTGCTCTTCCGATCTCATGACCTGGTCCTGCCAGAAGTTTCCTGGCTCAGTGCGTACTGAGCACTAGATAGC RNA: AAUUUCUACUCUUGUAGAUAGGAAACUUCUGGCAGGACC	-8.34 lnKA	-2.31 lnKA	-0.527 lnKA
AGCT (dsDNA) DNA 1: GCTATCTAGTGCTCAGTACGCACTGAGCTAGGAAACTTCTGGCAGGACCAGGTCATGAGATCGGAAGAGCACACGTCTGAACTCCAGTCA DNA 2: TGACTGGAGTTCAGACGTGTGCTCTTCCGATCTCATGACCTGGTCCTGCCAGAAGTTTCCTAGCTCAGTGCGTACTGAGCACTAGATAGC RNA: AAUUUCUACUCUUGUAGAUAGGAAACUUCUGGCAGGACC	-8.99 lnKA	-4.97 lnKA	-1.83 lnKA
CACC (dsDNA) DNA 1: GCTATCTAGTGCTCAGTACGCACTGCACCAGGAAACTTCTGGCAGGACCAGGTCATGAGATCGGAAGAGCACACGTCTGAACTCCAGTCA DNA 2: TGACTGGAGTTCAGACGTGTGCTCTTCCGATCTCATGACCTGGTCCTGCCAGAAGTTTCCTGGTGCAGTGCGTACTGAGCACTAGATAGC RNA: AAUUUCUACUCUUGUAGAUAGGAAACUUCUGGCAGGACC	-8.05 lnKA	-1.94 lnKA	-0.454 lnKA
CAGC (dsDNA) DNA 1: GCTATCTAGTGCTCAGTACGCACTGCAGCAGGAAACTTCTGGCAGGACCAGGTCATGAGATCGGAAGAGCACACGTCTGAACTCCAGTCA DNA 2: TGACTGGAGTTCAGACGTGTGCTCTTCCGATCTCATGACCTGGTCCTGCCAGAAGTTTCCTGCTGCAGTGCGTACTGAGCACTAGATAGC RNA: AAUUUCUACUCUUGUAGAUAGGAAACUUCUGGCAGGACC	-8.95 lnKA	-5.94 lnKA	-3.45 lnKA
CACA (dsDNA) DNA 1: GCTATCTAGTGCTCAGTACGCACTGCACAAGGAAACTTCTGGCAGGACCAGGTCATGAGATCGGAAGAGCACACGTCTGAACTCCAGTCA DNA 2: TGACTGGAGTTCAGACGTGTGCTCTTCCGATCTCATGACCTGGTCCTGCCAGAAGTTTCCTTGTGCAGTGCGTACTGAGCACTAGATAGC RNA: AAUUUCUACUCUUGUAGAUAGGAAACUUCUGGCAGGACC	-8.06 lnKA	-2.71 lnKA	-0.596 lnKA
CAAG (dsDNA) DNA 1: GCTATCTAGTGCTCAGTACGCACTGCAAGAGGAAACTTCTGGCAGGACCAGGTCATGAGATCGGAAGAGCACACGTCTGAACTCCAGTCA DNA 2: TGACTGGAGTTCAGACGTGTGCTCTTCCGATCTCATGACCTGGTCCTGCCAGAAGTTTCCTCTTGCAGTGCGTACTGAGCACTAGATAGC RNA: AAUUUCUACUCUUGUAGAUAGGAAACUUCUGGCAGGACC	-8.58 lnKA	-5.75 lnKA	-3.48 lnKA
CAAT (dsDNA) DNA 1: GCTATCTAGTGCTCAGTACGCACTGCAATAGGAAACTTCTGGCAGGACCAGGTCATGAGATCGGAAGAGCACACGTCTGAACTCCAGTCA DNA 2: TGACTGGAGTTCAGACGTGTGCTCTTCCGATCTCATGACCTGGTCCTGCCAGAAGTTTCCTATTGCAGTGCGTACTGAGCACTAGATAGC RNA: AAUUUCUACUCUUGUAGAUAGGAAACUUCUGGCAGGACC	-8.59 lnKA	-5.72 lnKA	-3.43 lnKA
ATCC (dsDNA) DNA 1: GCTATCTAGTGCTCAGTACGCACTGATCCAGGAAACTTCTGGCAGGACCAGGTCATGAGATCGGAAGAGCACACGTCTGAACTCCAGTCA DNA 2: TGACTGGAGTTCAGACGTGTGCTCTTCCGATCTCATGACCTGGTCCTGCCAGAAGTTTCCTGGATCAGTGCGTACTGAGCACTAGATAGC RNA: AAUUUCUACUCUUGUAGAUAGGAAACUUCUGGCAGGACC	-4.3 lnKA	-0.902 lnKA	-0.294 lnKA
CACG (dsDNA) DNA 1: GCTATCTAGTGCTCAGTACGCACTGCACGAGGAAACTTCTGGCAGGACCAGGTCATGAGATCGGAAGAGCACACGTCTGAACTCCAGTCA DNA 2: TGACTGGAGTTCAGACGTGTGCTCTTCCGATCTCATGACCTGGTCCTGCCAGAAGTTTCCTCGTGCAGTGCGTACTGAGCACTAGATAGC RNA: AAUUUCUACUCUUGUAGAUAGGAAACUUCUGGCAGGACC	-8.68 lnKA	-4.44 lnKA	-1.41 lnKA
ATCG (dsDNA) DNA 1: GCTATCTAGTGCTCAGTACGCACTGATCGAGGAAACTTCTGGCAGGACCAGGTCATGAGATCGGAAGAGCACACGTCTGAACTCCAGTCA DNA 2: TGACTGGAGTTCAGACGTGTGCTCTTCCGATCTCATGACCTGGTCCTGCCAGAAGTTTCCTCGATCAGTGCGTACTGAGCACTAGATAGC RNA: AAUUUCUACUCUUGUAGAUAGGAAACUUCUGGCAGGACC	-6.64 lnKA	-3.44 lnKA	-0.793 lnKA
AGCG (dsDNA) DNA 1: GCTATCTAGTGCTCAGTACGCACTGAGCGAGGAAACTTCTGGCAGGACCAGGTCATGAGATCGGAAGAGCACACGTCTGAACTCCAGTCA DNA 2: TGACTGGAGTTCAGACGTGTGCTCTTCCGATCTCATGACCTGGTCCTGCCAGAAGTTTCCTCGCTCAGTGCGTACTGAGCACTAGATAGC RNA: AAUUUCUACUCUUGUAGAUAGGAAACUUCUGGCAGGACC	-8.91 lnKA	-4.77 lnKA	-1.73 lnKA
CAAA (dsDNA) DNA 1: GCTATCTAGTGCTCAGTACGCACTGCAAAAGGAAACTTCTGGCAGGACCAGGTCATGAGATCGGAAGAGCACACGTCTGAACTCCAGTCA DNA 2: TGACTGGAGTTCAGACGTGTGCTCTTCCGATCTCATGACCTGGTCCTGCCAGAAGTTTCCTTTTGCAGTGCGTACTGAGCACTAGATAGC RNA: AAUUUCUACUCUUGUAGAUAGGAAACUUCUGGCAGGACC	-8.57 lnKA	-5.66 lnKA	-3.35 lnKA
ATAC (dsDNA) DNA 1: GCTATCTAGTGCTCAGTACGCACTGATACAGGAAACTTCTGGCAGGACCAGGTCATGAGATCGGAAGAGCACACGTCTGAACTCCAGTCA DNA 2: TGACTGGAGTTCAGACGTGTGCTCTTCCGATCTCATGACCTGGTCCTGCCAGAAGTTTCCTGTATCAGTGCGTACTGAGCACTAGATAGC RNA: AAUUUCUACUCUUGUAGAUAGGAAACUUCUGGCAGGACC	-8.39 lnKA	-4.61 lnKA	-1.84 lnKA
CAAC (dsDNA) DNA 1: GCTATCTAGTGCTCAGTACGCACTGCAACAGGAAACTTCTGGCAGGACCAGGTCATGAGATCGGAAGAGCACACGTCTGAACTCCAGTCA DNA 2: TGACTGGAGTTCAGACGTGTGCTCTTCCGATCTCATGACCTGGTCCTGCCAGAAGTTTCCTGTTGCAGTGCGTACTGAGCACTAGATAGC RNA: AAUUUCUACUCUUGUAGAUAGGAAACUUCUGGCAGGACC	-8.83 lnKA	-5.54 lnKA	-3.19 lnKA
AGGC (dsDNA) DNA 1: GCTATCTAGTGCTCAGTACGCACTGAGGCAGGAAACTTCTGGCAGGACCAGGTCATGAGATCGGAAGAGCACACGTCTGAACTCCAGTCA DNA 2: TGACTGGAGTTCAGACGTGTGCTCTTCCGATCTCATGACCTGGTCCTGCCAGAAGTTTCCTGCCTCAGTGCGTACTGAGCACTAGATAGC RNA: AAUUUCUACUCUUGUAGAUAGGAAACUUCUGGCAGGACC	-8.3 lnKA	-5.79 lnKA	-3.34 lnKA
CAGA (dsDNA) DNA 1: GCTATCTAGTGCTCAGTACGCACTGCAGAAGGAAACTTCTGGCAGGACCAGGTCATGAGATCGGAAGAGCACACGTCTGAACTCCAGTCA DNA 2: TGACTGGAGTTCAGACGTGTGCTCTTCCGATCTCATGACCTGGTCCTGCCAGAAGTTTCCTTCTGCAGTGCGTACTGAGCACTAGATAGC RNA: AAUUUCUACUCUUGUAGAUAGGAAACUUCUGGCAGGACC	-8.93 lnKA	-5.81 lnKA	-3.41 lnKA
ATGG (dsDNA) DNA 1: GCTATCTAGTGCTCAGTACGCACTGATGGAGGAAACTTCTGGCAGGACCAGGTCATGAGATCGGAAGAGCACACGTCTGAACTCCAGTCA DNA 2: TGACTGGAGTTCAGACGTGTGCTCTTCCGATCTCATGACCTGGTCCTGCCAGAAGTTTCCTCCATCAGTGCGTACTGAGCACTAGATAGC RNA: AAUUUCUACUCUUGUAGAUAGGAAACUUCUGGCAGGACC	-8.74 lnKA	-5.71 lnKA	-3.4 lnKA
